In PubChem BioAssay (Tox21) one finds Potency and outcome data, which are given here for seven molecules.

“And” between values parts separate entries of the source, which are not always exact repeats. Equal values may be shown once. Records with an inconclusive call do not appear. Some compounds were tested as several samples or in several runs, with calls that do not always agree. The source made the active and inactive calls. Unless noted, calls follow the shape of the dose curve; as a rule, active = well fitted curve in the direction sought with a large enough effect in the repeat runs; inconclusive = weak or mixed curves; inactive = no such curve, though single readings can be large; an effect the other way counts as inactive or inconclusive.

The nature of test [1]: qHTS assay to identify small molecule agonists of the vitamin D receptor (VDR) signaling pathway - cell viability counter screen (AID 743224). Also: nearly all actives have a fitted effect of over 50% in size. Also: potency is read from the fitted curve at half-maximal effect. To be noted: VDR-bla HEK293T viability, CellTiter-Glo luminescence, 16 h; series mostly up to 62.6 µM. The method, boiled down:
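VDR-bla cell line, quantitative HTS format; 16 h compound incubation (37C, 5% CO2); ATP-based CellTiter-Glo luminescence measured in the reporter assay wells.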

A short description of test [2]: qHTS assay to identify small molecule antagonists of the vitamin D receptor (VDR) signaling pathway - cell viability counter screen (AID 743225). Also: nearly all actives have a fitted effect of over 50% in size. Also: potency is read from the fitted curve at half-maximal effect. To be noted: VDR-bla HEK293T viability, CellTiter-Glo luminescence, 16 h; series mostly up to 61 µM. The method, boiled down:
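HEK293T VDR-bla; cpd + 1a,25-(OH)2D3 3 nM final, 16 h 37C/5% CO2; B/G FRET substrate 2 h RT; then CellTiter-Glo 30 min RT, luminescence.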
For orientation: qHTS replaces the single test concentration by a dilution series.

Test [3] can be described thus: qHTS assay to identify small molecule agonists of the endoplasmic reticulum stress response signaling pathway (AID 1159516; active = well fitted activation curve with a large enough effect in the signal ratio in the repeat runs, not every such curve was filed as active; the % refers to the signal ratio). To be noted: ESRE-bla HeLa, ER stress beta-lactamase reporter, 5 h; series mostly up to 61 µM. The method in brief: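 ER stress element reporter (bla) in HeLa. 1,500 cells/well, overnight attachment; 5 hr compound; 2 hr RT substrate; dual-emission fluorescence.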

Test [4] can be described thus: qHTS assay to identify small molecule agonists of the endoplasmic reticulum stress response signaling pathway - cell viability counter screen (AID 1159517; calls by dose curve; also: nearly all actives have a fitted effect of over 50% in size; also: potency is read from the fitted curve at half-maximal effect). The conditions noted are these: ESRE-bla HeLa viability, CellTiter-Glo luminescence, 5 h; series mostly up to 61 µM. The method in brief: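 Luminescence readout: CellTiter-Glo, 30 min RT, same wells as the ESRE-bla reporter read. HeLa ESRE-bla, 1,500 cells/well, o/n 37 C; cpd 5 hr 37 C/5% CO2.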

Test [5] in a line: qHTS assay to identify small molecule antagonists of the retinoid-related orphan receptor gamma (ROR-gamma) signaling pathway - cell viability counter screen (AID 1159520). Also: nearly all actives have a fitted effect of over 50% in size. Also: potency is read from the fitted curve at half-maximal effect. To be noted: Tet-on RORgamma CHO cells viability, ATP luminescence, 16 h; series mostly up to 92.4 µM. The method in brief: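 Tet-on ROR gamma CHO cells (1,000/well) were plated 4 hr, given compounds in DMSO for 2 hr at 37 C, then induced with 1 uM final doxycycline for 16 hr. Viability was read as ATP by CellTiter-Glo luminescence after 30 min.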

The target in test [6] is Nuclear receptor ROR-gamma (Homo sapiens) (UniProt P51449). In words: qHTS assay to identify small molecule antagonists of the retinoid-related orphan receptor gamma (ROR-gamma) signaling pathway (AID 1159521; also: nearly all actives have a fitted effect of over 50% in size; also: potency is read from the fitted curve at half-maximal effect). To be noted: Tet-on RORgamma CHO cells, RORE-luciferase, 16 h; series mostly up to 92.4 µM. The method, boiled down: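 Cells were plated, rested 4 h at 37 C, exposed to compounds for 2 h, then given 1 uM final doxycycline hyclate to induce RORγ expression. After 16 h, ONE-Glo luminescence from the ROR response element reporter was measured.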

A short description of test [7]: qHTS assay to identify small molecule agonists of the AP-1 signaling pathway - cell viability counter screen (AID 1159525; calls by dose curve; also: nearly all actives have a fitted effect of over 55% in size; also: potency is read from the fitted curve at half-maximal effect). To be noted: ME-180 AP-1-bla cells viability, ATP luminescence, 5 h; series mostly up to 76.8 µM. The method in brief: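 ME-180 AP-1-bla, 2500 cells/well, Opti-MEM + 0.5% dialyzed FBS; overnight 37 °C; cpd 15-pt titration, 5 h 37 °C; CellTiter-Glo 30 min RT; luminescence read; normalised to TOAB and DMSO controls.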

Test [8] can be described thus: qHTS assay to identify small molecule agonists of the AP-1 signaling pathway (AID 1159526; calls by dose curve). The conditions noted are these: ME-180 (cervical carcinoma) AP-1-bla reporter, beta-lactamase FRET ratio, 5 h; series mostly up to 76.8 µM.
For test [9], the target named is Retinoic acid receptor RXR-alpha (Homo sapiens) (UniProt P19793). In words: qHTS assay to identify small molecule agonists of the RXR signaling pathway (AID 1159527; calls by dose curve; also: nearly all actives have a fitted effect of over 35% in size). The conditions noted are these: HEK293T RXRa-UAS-bla, beta-lactamase ratio, 16 h; series mostly up to 76.8 µM. The method, boiled down: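 Cells plated at 2,000/well, rested 5 hr at 37 C, pin-dosed with DMSO compound solutions, incubated 16 hr, then loaded with B/G FRET substrate for 2 hr at RT before dual-emission fluorescence reading.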
Chain of Retinoic acid receptor RXR-alpha (Homo sapiens) (P19793 whole entry, looked up): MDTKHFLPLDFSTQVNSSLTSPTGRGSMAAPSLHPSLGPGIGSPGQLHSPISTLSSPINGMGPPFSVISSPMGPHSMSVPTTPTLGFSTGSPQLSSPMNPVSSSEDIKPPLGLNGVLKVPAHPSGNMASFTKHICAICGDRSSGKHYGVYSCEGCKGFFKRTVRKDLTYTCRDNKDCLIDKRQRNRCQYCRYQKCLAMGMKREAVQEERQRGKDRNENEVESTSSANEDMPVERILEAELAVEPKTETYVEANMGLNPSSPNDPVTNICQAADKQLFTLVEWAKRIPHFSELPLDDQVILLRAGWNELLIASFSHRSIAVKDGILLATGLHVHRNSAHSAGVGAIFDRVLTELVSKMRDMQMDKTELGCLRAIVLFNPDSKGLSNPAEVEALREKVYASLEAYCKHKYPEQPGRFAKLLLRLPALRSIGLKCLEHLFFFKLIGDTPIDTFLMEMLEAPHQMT

Test [10] can be described thus: qHTS assay to identify small molecule agonists of the RXR signaling pathway - cell viability counter screen (AID 1159529). Also: nearly all actives have a fitted effect of over 50% in size. Also: potency is read from the fitted curve at half-maximal effect. To be noted: RXR-alpha-bla HEK293T viability, CellTiter-Glo, 16 h; series mostly up to 76.8 µM. The method in brief: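 Steps: seed RXR-alpha-UAS-bla HEK 293T cells in assay medium containing 2% charcoal-stripped FBS; incubate 5 hr; add compounds in DMSO; incubate 16 hr at 37 C; after the bla read, add CellTiter-Glo and read luminescence at 30 min.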

Test [11] in a line: qHTS assay to identify small molecule antagonists of the retinoic acid receptor (RAR) signaling pathway (AID 1159552; also: nearly all actives have a fitted effect of over 50% in size). To be noted: C3RL4 RARE luciferase reporter, retinol-stimulated, 6 h; series mostly up to 92.4 µM. The method in brief: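 Retinol at 1 uM final stimulated RARE-luciferase expression in C3RL4 cells exposed to test compounds for 6 hr at 37 C. Reduced luminescence, read 30 min after detection reagent, indicated pathway antagonism.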

The nature of test [12]: qHTS assay to identify small molecule agonists of the retinoic acid receptor (RAR) signaling pathway (AID 1159553). The conditions noted are these: C3RL4 RARE luciferase reporter, agonist, 6 h; series mostly up to 73.3 µM. The method in brief:
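Cell line C3RL4, RARE luciferase reporter. Treatment: compounds in DMSO, 6 hr, 37 C, 5% CO2, after overnight plating. Detection: luminescence, 30 min RT after reagent.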

Test [13] can be described thus: qHTS assay to identify small molecule antagonists of the estrogen related receptor (ERR) signaling pathway (AID 1224819; also: nearly all actives have a fitted effect of over 50% in size; also: potency is read from the fitted curve at half-maximal effect). To be noted: ERR reporter cell line, luciferase inhibition; series mostly up to 46.1 µM. The method, boiled down: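 LOPAC library screened for antagonism as reduced One-Glo luminescence in ERR reporter cells (2,000/well). Compounds were added after 6 h pre-incubation and left 18 h at 37C; reading followed a 30 min room-temperature reagent step.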

Test [14] is described as follows: qHTS assay to identify small molecule agonists of the estrogen related receptor (ERR) signaling pathway (AID 1224820). To be noted: ERR reporter cell line, luciferase agonist mode; series mostly up to 46.1 µM. The method in brief: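 ERR reporter cells (NTP line) plated 2,000/well, incubated 6 h at 37 C/5% CO2, then pinned with compounds in DMSO and held 18 h at 37 C. One-Glo added; luminescence read after 30 min at room temperature.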

The test system of test [15] is estrogen-related receptor alpha (ERRalpha) with PGC-1alpha coactivator, human. In words: qHTS assay to identify small molecule antagonists of the estrogen related receptor signaling pathway with the pleiotropic PPARgamma coactivator (PGC) (AID 1224821; calls by dose curve; also: nearly all actives have a fitted effect of over 50% in size; also: potency is read from the fitted curve at half-maximal effect). To be noted: ERR/PGC reporter cell line, luciferase, antagonist mode; series mostly up to 46.1 µM. The method, boiled down:
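Cells engineered for PGC/ERR signalling (line from NTP) were plated 6 h at 37 C/5% CO2, then exposed to DMSO-dissolved compound for 18 h at 37 C. Luciferase activity was read by One-Glo luminescence after 30 min at room temperature.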

A short description of test [16]: qHTS assay to identify small molecule agonists of the estrogen related receptor signaling pathway with the pleiotropic PPARgamma coactivator (PGC) (AID 1224823). To be noted: ERR/PGC reporter cell line, luciferase agonist mode; series mostly up to 46.1 µM. The method in brief:
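PGC/ERR reporter cells were seeded, rested 6 h at 37 C/5% CO2, then exposed to compounds in DMSO by pin transfer for 18 h at 37 C. Luciferase activity was read as luminescence after One-Glo reagent and 30 min at room temperature.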

Test [17] is described as follows: qHTS assay to identify small molecule antagonists of the estrogen related receptor (ERR) signaling pathway from Tox21 library - cell viability counter screen (AID 1224834). Also: nearly all actives have a fitted effect of over 30% in size. Also: potency is read from the fitted curve at half-maximal effect. To be noted: ERR reporter cells viability, CellTiter-Fluor, 17.5 h; series mostly up to 92.4 µM. The method, boiled down:
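Viability readout (CellTiter-Fluor fluorescence, 30 min at 37 C) multiplexed with the ERR assay; cells treated 17.5 h at 37 C with compounds delivered in DMSO.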

Test [18] addresses Luciferin 4-monooxygenase (Photinus pyralis) (UniProt P08659). As to the kind of experiment: qHTS assay to identify small molecule inhibitors of firefly luciferase (AID 1224835). Also: nearly all actives have a fitted effect of over 25% in size. To be noted: purified P. pyralis luciferase, luminescence inhibition; series mostly up to 115 µM. The method in brief:
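Quantitative HTS format; KM concentrations of both substrates. Purified P. pyralis FLuc activity quantified from luminescence images.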

The nature of test [19]: qHTS assay to identify small molecule antagonists of the retinoid acid receptor (RAR) signaling pathway - cell viability counter screen (AID 1159551). Also: nearly all actives have a fitted effect of over 35% in size. To be noted: C3RL4 cells viability, ATP luminescence (CellTiter-Glo), 6 h; series mostly up to 92.4 µM. The method in brief:
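Following overnight attachment, C3RL4 reporter cells received DMSO-dissolved compounds and then retinol (1 uM final). Six hours later at 37 C, ATP content was measured by CellTiter-Glo luminescence.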

Chain of Luciferin 4-monooxygenase (Photinus pyralis) (P08659 whole entry, looked up): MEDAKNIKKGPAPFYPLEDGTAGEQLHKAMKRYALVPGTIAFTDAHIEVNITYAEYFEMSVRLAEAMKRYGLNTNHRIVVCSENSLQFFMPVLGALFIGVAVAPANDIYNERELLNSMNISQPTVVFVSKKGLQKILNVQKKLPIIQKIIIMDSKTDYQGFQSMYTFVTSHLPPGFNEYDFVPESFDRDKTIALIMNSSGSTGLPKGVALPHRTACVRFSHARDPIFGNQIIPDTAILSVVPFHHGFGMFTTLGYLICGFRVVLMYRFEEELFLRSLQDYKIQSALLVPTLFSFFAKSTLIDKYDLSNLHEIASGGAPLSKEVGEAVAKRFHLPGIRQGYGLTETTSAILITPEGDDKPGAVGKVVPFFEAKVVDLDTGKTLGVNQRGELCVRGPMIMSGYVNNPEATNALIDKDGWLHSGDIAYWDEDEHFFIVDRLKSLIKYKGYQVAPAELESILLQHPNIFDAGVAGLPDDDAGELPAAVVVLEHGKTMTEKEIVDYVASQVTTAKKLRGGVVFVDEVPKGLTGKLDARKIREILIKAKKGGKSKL

Take `c1cnc2cc3c(cc2n1)C1CNCC3C1`: the Potency entry in test [1], in test [2], in test [4], in test [5], in [6] and in test [7] was “inactive” each time. The Potency entry in [8], in test [9], in test [10], in [11], in [12] and in test [13] was “inactive” each time. In addition, the Potency entry in [15], in test [17] and in [18] was “inactive” throughout. Moreover, the molecule was called inactive in test [3], in test [14] and in [16].

Take `CC(=O)N[C@@H](CS)C(=O)O`: the Potency entry in test [1], in test [2], in test [4], in [5], in test [7] and in test [8] was “inactive” in each case. Moreover, the Potency entry in test [9], in [10], in [11], in test [12] and in [17] was “inactive” in each case.

Regarding `CC(=O)C1=C(C)[C@@H]2C[C@@]3(C1)[C@H](C)CC[C@H]3C2(C)C`, the Potency result in test [1], in [2], in test [5], in test [6], in test [7] and in test [8] was “inactive” in each case. Further, the Potency result in [9], in [10], in [17] and in test [18] was “inactive” each time.

Turning to `CCN(CC)C(=S)SSC(=S)N(CC)CC`, the Potency in test [1] was 110 nM (active) and 39.8 nM (active) and 188 nM (active); in test [5], 24.3 µM (active) and 176 nM (active); in test [6] it was 344 nM (active) and 44.3 nM (active) and 188 nM (active); in [10] it was 199 nM (active) and 213 nM (active); in [13], 10.9 µM (active) and 16.2 µM (active); in test [15], 386 nM (active) and 1.39 µM (active). Moreover, the Potency in test [17] was 243 nM (active) and 88.4 nM (active) and 335 nM (active). Further, the Potency result in test [2], in test [4] and in [19] was “inactive” in each case. The outcome in test [14] and in [16] was inactive.

On to `O=C(O)Cn1cnnn1`, for which the Potency result in [1], in [2], in test [4], in [6], in [7] and in [8] was “inactive” in each case. In addition, the Potency result in test [9], in test [10], in test [19], in [11], in [12] and in [17] was “inactive” each time. Further, the call in test [3] was inactive.

For `CC(C)(C)c1ccc(O)c(C(C)(C)C)c1`, the Potency in test [2] was 24.4 µM (active) and 43.6 µM (active); in test [4], 54.7 µM (active) and 49 µM (active); in [5] it was 54.3 µM (active); in test [6], 43.1 µM (active) and inactive; in test [7], 34.5 µM (active); in test [10] it was 21.8 µM (active) and 24.5 µM (active). Further, the Potency in test [17] was 48.4 µM (active) and 61.1 µM (active). Besides, the Potency entry in test [12] and in test [18] was “inactive” each time.

Regarding `CC(C)CCOCc1ccccc1`, the Potency entry in test [1], in [2], in [4], in test [5], in test [6] and in test [7] was “inactive” throughout. Besides, the Potency entry in [8], in [9], in test [10], in [19], in test [11] and in [12] was “inactive” each time. In [17], the Potency result is “inactive”.
